Results on 39 targets are retold here after the supplement of paper PMC10849652.

Of roughly 7,900 targets only a part is listed; those with a hit were picked by preference. About 0.6% of all pairs of compound and target were hits.

Sequence of UniProt O15118 (O15118 whole entry, looked up): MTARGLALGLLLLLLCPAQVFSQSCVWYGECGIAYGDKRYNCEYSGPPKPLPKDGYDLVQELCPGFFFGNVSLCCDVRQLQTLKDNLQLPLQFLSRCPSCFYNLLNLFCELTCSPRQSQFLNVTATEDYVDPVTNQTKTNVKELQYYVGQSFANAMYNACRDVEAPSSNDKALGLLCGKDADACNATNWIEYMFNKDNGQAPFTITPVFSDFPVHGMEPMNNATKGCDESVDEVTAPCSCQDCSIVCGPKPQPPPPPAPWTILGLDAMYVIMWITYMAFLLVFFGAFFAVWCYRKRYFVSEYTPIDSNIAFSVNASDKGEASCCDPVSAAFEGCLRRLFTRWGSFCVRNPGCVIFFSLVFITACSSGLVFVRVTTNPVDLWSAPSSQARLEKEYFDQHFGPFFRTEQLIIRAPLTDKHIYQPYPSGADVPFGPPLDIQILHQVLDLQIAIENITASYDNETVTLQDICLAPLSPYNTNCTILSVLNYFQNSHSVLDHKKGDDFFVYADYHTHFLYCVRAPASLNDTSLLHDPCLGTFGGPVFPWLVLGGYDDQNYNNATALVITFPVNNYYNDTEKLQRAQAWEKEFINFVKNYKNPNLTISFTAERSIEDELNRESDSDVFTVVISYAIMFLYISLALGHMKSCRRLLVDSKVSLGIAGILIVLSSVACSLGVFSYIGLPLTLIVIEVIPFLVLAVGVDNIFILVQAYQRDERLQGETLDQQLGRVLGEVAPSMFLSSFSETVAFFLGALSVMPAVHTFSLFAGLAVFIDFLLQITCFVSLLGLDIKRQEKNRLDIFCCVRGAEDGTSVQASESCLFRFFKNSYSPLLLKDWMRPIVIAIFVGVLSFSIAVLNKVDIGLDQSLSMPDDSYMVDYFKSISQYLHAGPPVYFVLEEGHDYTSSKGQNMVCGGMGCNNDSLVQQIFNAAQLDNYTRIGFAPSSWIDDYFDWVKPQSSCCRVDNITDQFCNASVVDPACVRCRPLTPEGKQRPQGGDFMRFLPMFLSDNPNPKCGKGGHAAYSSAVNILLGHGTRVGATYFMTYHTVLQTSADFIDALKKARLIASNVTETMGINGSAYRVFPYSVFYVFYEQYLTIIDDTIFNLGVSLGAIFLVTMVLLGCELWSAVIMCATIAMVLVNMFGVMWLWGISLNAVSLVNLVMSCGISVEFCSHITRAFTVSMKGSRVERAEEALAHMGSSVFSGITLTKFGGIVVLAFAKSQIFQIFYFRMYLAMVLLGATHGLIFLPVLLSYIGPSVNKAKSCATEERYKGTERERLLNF
Sequence of UniProt Q8N6M0 (Q8N6M0 whole entry, looked up): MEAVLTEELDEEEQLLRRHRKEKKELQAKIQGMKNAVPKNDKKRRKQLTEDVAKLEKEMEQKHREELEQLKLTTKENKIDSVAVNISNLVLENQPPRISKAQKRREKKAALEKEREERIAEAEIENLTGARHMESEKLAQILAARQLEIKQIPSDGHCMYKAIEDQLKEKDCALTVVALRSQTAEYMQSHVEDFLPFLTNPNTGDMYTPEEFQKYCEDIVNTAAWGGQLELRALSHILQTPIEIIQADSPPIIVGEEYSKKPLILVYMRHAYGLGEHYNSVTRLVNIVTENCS
Sequence of UniProt Q9BWT6 (Q9BWT6 whole entry, looked up): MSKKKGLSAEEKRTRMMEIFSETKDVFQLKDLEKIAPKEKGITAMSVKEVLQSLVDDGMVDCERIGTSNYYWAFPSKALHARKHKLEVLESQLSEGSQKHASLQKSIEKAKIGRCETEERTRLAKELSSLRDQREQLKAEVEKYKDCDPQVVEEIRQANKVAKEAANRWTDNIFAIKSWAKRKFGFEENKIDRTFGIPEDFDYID
Sequence of UniProt P17568 (P17568 whole entry, looked up): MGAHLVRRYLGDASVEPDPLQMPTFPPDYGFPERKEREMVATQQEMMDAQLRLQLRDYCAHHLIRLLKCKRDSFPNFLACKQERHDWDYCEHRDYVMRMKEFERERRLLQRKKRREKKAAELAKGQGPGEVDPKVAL
Sequence of UniProt Q9UMY1 (Q9UMY1 whole entry, looked up): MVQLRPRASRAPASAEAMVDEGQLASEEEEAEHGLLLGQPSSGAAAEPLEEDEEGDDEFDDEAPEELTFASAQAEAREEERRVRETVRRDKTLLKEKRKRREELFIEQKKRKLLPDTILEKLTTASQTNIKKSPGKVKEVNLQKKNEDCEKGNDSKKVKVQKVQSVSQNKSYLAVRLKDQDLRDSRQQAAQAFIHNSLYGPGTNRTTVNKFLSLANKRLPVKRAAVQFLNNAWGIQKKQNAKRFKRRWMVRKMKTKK
Sequence of UniProt Q9Y2X3 (Q9Y2X3 whole entry, looked up): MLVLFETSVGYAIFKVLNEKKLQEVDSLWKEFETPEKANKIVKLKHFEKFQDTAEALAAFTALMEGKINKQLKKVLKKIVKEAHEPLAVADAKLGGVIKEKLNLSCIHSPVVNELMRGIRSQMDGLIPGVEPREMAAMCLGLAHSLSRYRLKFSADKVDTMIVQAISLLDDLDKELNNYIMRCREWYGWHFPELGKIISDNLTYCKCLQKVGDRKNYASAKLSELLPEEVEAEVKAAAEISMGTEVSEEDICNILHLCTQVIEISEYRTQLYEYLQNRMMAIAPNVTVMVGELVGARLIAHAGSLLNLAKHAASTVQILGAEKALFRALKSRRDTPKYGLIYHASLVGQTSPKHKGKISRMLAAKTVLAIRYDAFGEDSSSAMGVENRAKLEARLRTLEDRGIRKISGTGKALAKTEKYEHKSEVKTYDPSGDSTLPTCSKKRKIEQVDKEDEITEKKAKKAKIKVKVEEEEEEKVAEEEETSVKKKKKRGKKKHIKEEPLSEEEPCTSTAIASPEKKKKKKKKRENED
Sequence of UniProt Q8N4C8 (Q8N4C8 whole entry, looked up): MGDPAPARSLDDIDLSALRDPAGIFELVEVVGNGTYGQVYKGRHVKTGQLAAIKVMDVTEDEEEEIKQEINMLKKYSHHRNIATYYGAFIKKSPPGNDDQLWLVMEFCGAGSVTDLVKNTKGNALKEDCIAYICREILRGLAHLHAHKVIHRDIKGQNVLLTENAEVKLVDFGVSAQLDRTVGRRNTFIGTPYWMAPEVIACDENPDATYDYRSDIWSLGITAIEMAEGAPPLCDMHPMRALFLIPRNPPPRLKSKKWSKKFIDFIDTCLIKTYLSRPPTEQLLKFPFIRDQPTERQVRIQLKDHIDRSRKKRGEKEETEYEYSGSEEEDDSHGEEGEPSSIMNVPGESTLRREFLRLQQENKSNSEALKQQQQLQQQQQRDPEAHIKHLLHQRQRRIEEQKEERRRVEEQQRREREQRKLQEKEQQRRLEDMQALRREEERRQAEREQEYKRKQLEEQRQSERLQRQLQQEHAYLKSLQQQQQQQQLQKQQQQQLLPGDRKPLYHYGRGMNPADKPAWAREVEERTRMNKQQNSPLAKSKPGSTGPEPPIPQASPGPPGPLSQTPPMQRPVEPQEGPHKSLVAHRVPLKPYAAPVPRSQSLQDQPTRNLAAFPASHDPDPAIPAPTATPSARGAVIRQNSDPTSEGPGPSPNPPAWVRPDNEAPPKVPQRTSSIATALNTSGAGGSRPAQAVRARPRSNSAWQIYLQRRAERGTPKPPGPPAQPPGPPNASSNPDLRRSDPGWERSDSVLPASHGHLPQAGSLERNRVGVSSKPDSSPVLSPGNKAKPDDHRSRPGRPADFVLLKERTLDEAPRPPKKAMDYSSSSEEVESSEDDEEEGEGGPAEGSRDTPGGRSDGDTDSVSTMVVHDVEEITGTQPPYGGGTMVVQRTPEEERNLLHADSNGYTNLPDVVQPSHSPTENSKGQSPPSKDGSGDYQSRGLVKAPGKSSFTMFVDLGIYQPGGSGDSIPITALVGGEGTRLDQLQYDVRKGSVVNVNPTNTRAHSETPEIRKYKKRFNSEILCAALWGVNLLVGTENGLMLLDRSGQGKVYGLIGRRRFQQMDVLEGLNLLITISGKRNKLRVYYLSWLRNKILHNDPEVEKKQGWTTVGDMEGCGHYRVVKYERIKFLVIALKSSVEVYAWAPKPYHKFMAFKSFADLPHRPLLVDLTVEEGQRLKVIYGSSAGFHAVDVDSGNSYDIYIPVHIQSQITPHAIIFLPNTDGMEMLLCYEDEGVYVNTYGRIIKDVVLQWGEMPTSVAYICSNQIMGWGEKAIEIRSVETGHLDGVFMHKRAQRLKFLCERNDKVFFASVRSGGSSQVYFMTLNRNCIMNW
Sequence of UniProt P84157 (P84157 whole entry, looked up): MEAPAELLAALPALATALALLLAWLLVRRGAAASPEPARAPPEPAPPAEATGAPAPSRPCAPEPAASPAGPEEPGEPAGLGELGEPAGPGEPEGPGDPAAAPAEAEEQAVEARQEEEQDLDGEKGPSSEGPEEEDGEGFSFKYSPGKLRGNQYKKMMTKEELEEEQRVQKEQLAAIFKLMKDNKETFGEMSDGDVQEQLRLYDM
Sequence of UniProt Q7L1V2 (Q7L1V2 whole entry, looked up): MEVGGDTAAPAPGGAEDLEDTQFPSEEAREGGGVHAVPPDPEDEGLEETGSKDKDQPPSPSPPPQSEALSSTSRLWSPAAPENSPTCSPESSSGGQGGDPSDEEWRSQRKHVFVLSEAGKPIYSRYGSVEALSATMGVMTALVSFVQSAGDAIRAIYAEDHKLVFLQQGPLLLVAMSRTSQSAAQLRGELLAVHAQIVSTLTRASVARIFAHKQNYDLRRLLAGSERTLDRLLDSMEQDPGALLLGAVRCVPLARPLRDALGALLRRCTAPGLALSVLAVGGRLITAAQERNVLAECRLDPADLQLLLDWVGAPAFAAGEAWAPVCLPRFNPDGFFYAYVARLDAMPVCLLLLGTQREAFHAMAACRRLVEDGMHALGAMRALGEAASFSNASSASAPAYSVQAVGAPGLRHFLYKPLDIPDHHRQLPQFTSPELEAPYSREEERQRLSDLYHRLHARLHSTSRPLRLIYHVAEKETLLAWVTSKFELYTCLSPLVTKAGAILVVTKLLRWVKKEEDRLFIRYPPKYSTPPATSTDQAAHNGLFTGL
Sequence of UniProt O95169 (O95169 whole entry, looked up): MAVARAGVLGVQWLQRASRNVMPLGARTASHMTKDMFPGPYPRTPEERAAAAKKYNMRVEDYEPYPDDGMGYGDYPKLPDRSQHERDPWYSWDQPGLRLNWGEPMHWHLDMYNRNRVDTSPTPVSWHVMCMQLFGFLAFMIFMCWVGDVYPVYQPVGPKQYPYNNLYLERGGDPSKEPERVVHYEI

Compound in this test: CCN(CCCOc1ccc2c(Nc3cc(CC(=O)Nc4cccc(F)c4)[nH]n3)ncnc2c1)CCOP(=O)(O)O [barasertib]
Kind of test: log2 fold change, soluble protein after heating vs DMSO (PISA); higher = thermal stabilisation; K562 cells, 10 uM, 30 min; active = over 0.2 and 3.5 SD of the protein, either way, in both replicates (recomputed). The method, boiled down:
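K562 cells at 2×10^6 cells/mL were treated for 30 min with 10 μM compound, and aliquots were heated for 3 min over 48°C-58°C before pooling. Extraction used PBS with 0.5% NP-40 at 4°C, and soluble protein was the supernatant after 21,000xg for 90 min, measured by TMTpro 16plex LC-MS/MS with channel sums equalised. Thermal stability values, relative to control samples and from duplicates, are log2 fold changes.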
MORF4L2 (UniProt Q15014): the log2 fold change was -0.03 (inactive).
The result for MRPL46 (UniProt Q9H2W6) reads -0.008 (inactive).
The result for NCKAP1 isoform 2 (UniProt Q9Y2A7) reads -0.009 (inactive); that for MSTO1 (UniProt Q9BUK6), 0.037 (inactive).
The result for MSH3 (UniProt P20585) reads -0.001 (inactive); that for NANS (UniProt Q9NR45), 0.01 (inactive); that for OSTC (UniProt Q9NRP0), 0.061 (inactive).
Consider NCOR1 (UniProt O75376), for which the log2 fold change was -0.094 (inactive).
Regarding MRPS21 (UniProt P82921), the log2 fold change was -0.156 (inactive).
The result for NISCH (UniProt Q9Y2I1) reads 0.075 (inactive).
The result for NUP85 (UniProt Q9BW27) reads 0.017 (inactive).
The result for MPHOSPH10 (UniProt O00566) reads -0.107 (inactive).
With NOP58 (UniProt Q9Y2X3), the log2 fold change was -0.075 (inactive).
With MRPS26 (UniProt Q9BYN8), the log2 fold change is 0.026 (inactive).
In the case of MRPS24 (UniProt Q96EL2), the log2 fold change is -0.024 (inactive).
The result for MON1B (UniProt Q7L1V2) reads 0.005 (inactive).
Take OSBP (UniProt P22059): the log2 fold change is -0.001 (inactive).
The result for MINK1 (UniProt Q8N4C8) reads -0.016 (inactive); that for MRPS9 (UniProt P82933), -0.043 (inactive).
The result for NR2C2 isoform 2 (UniProt P49116) reads 0.028 (inactive); that for NUP107 (UniProt P57740), 0.017 (inactive); that for PAFAH1B2 (UniProt P68402), 0.046 (inactive).
The result for MXRA7 (UniProt P84157) reads 0.048 (inactive).
Turning to NOP53 (UniProt Q9NZM5), the log2 fold change was -0.105 (inactive).
The result for MRPS25 (UniProt P82663) reads -0.02 (inactive); that for MND1 (UniProt Q9BWT6), -0.032 (inactive); that for OTUD6B (UniProt Q8N6M0), 0.096 (inactive).
Consider NDUFB8 (UniProt O95169), for which the log2 fold change is 0.023 (inactive).
Turning to OXSR1 (UniProt O95747), the log2 fold change was 0.035 (inactive).
On to NOL7 (UniProt Q9UMY1), for which the log2 fold change is -0.092 (inactive).
The result for MRPL34 (UniProt Q9BQ48) reads 0.022 (inactive).
The result for MT-ATP6 (UniProt P00846) reads 0.567 (inactive).
The result for MRPS35 (UniProt P82673) reads -0.034 (inactive).
Turning to NECTIN2 (UniProt Q92692), the log2 fold change is -0.024 (inactive).
The result for NAA38 isoform 2 (UniProt Q9BRA0) reads -0.025 (inactive); that for NPC1 (UniProt O15118), 0.02 (inactive); that for NOSIP (UniProt Q9Y314), 0.197 (inactive).
The result for NDUFB7 (UniProt P17568) reads -0.012 (inactive).
The result for PACS1 (UniProt Q6VY07) reads 0.039 (inactive).
